Here are results for 92 compounds from PubChem BioAssay AID1259422 (The Scripps Research Institute Molecular Screening Center, 2018).

“And” between values parts separate entries of the source, which are not always exact repeats. Equal values may be shown once. Hit rate of the full screen: of about 640,000 compounds, about 9,300 (1.5%) were called active. The list comes from a sample in which actives are over-represented; it also holds similar structures and randomly drawn compounds. Values without a mark were called inactive. Rule as the data show it: active = inhibition above about 32%; inactive = the rest.

The assay is described as follows: TEAD-YAP interaction inhibition, primary screen, TEAD-YAP interaction inhibitor project, luminescence, HEK-TIYL cells (AID 1259422).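 Also: 0% = median of test compound wells and 100% = reference inhibitor wells.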 Conditions: TEAD-Gal4/YAP UAS-luciferase luminescence, at 9.12 µM, hits give high values.
The term inhibition denotes the change of the read-out against control, counted positive when it falls. As to `COCCNCC(=O)Nc1cccc2ccccc12`, the inhibition was 8.26%.
For `CCC(C)c1ccc(OCC(=O)NCc2ccco2)cc1` (configuration not stated) the value was -13.8%; for `CCOC(=O)c1c(NC(=O)CN2CCCC2)sc(C)c1-c1ccccc1`, 4.43%; for `CCc1ccc(N/C(SCc2cccc([N+](=O)[O-])c2)=C(/C#N)C(=O)NCc2ccco2)cc1`, -0.35%.
For `CC(=O)Nc1nc(C)c(-c2csc(Nc3ccc(C)cc3)n2)s1`, the inhibition was 1.48%.
`O=C(NNc1ccc([N+](=O)[O-])cc1[N+](=O)[O-])c1cc2ccccc2cc1O`: the inhibition was 8.71%.
As to `N#CCOc1ccc2c(=O)c(Oc3ccc4ccccc4c3)coc2c1`, the inhibition was 5.86%.
Turning to `CCOc1ccc(/C=N/Nc2ncnc3nc[nH]c23)cc1`, the inhibition is 81.1% (active).
As to `CCN(CC)C(=O)C1CCCN(c2cc(NCc3ccccc3)ncn2)C1` (configuration not stated), the inhibition is -14.4%.
With `COc1cc2nc(CN3CCN(c4ccccc4OC)CC3)[nH]c(=O)c2cc1OC`, the inhibition was 63.6% (active).
With `CCOC(=O)c1cnc2c(Cl)c(Cl)ccc2c1NCCN(C)C`, the inhibition was -5.54%.
For `COc1cc(NC(=O)c2sc3nc(C)nc(N4CCN(C)CC4)c3c2C)cc(OC)c1` the value was 4.26%.
For the compound `CCOc1cc(Br)c([N+](=O)[O-])cc1OCC`, the inhibition was -4.81%.
For `COc1ccc(/C=C(/NC(=O)c2ccco2)C(=O)Nc2cccc(O)c2)cc1` the value was 0.64%; for `CC(C)Cn1c(-c2ccccc2)c[nH]c1=S`, 4.66%; for `Cc1cc(NC(=O)c2ccccc2Br)ccc1O`, 77% (active).
As to `O=C(N/N=C/c1ccco1)c1cccc(F)c1`, the inhibition was -63.8%.
With `Oc1ccc2ncccc2c1C(Nc1ccccn1)c1ccccc1` (configuration not stated), the inhibition was 6.96%.
As for `COc1ccc2nc3c(nc2c1)C(=O)c1ccccc1C3=O`, the inhibition was -19.6%.
With `COc1cc(OC)nc(Oc2cccnc2/C=N/Nc2ccccc2[N+](=O)[O-])n1`, the inhibition is -11.9%.
In the case of `COc1ccc2oc(=O)c(-c3csc(NC(=O)c4ccccc4)n3)cc2c1`, the inhibition is 1.86%.
Regarding `CCOc1ccc(-n2c(-c3ccc4c(c3)OCCO4)c[n+]3c2CCCCC3)cc1`, the inhibition is 85.2% (active).
Regarding `O=C(N/N=C/c1c(O)ccc2ccccc12)c1cc([N+](=O)[O-])cc([N+](=O)[O-])c1`, the inhibition was 3.24%.
The same measure for `COc1ccc(NC(=S)Nc2ccccc2C(C)=O)cc1`: 8.25%.
In the case of `COc1ccc(C(=O)N2CCC[C@@H]2[C@@H](O)c2cccs2)cc1Cn1cccn1`, the inhibition was -11.1%.
The same measure for `O=S(=O)(Nc1cccc2cccnc12)c1ccc(S(=O)(=O)N2CCCCC2)cc1`: 23.6%.
On to `Cc1cnc(Nc2ccc3ncccc3c2)nc1Nc1ccccc1`, for which the inhibition is 29.6%.
In the case of `CC(=O)N(c1cccc(C)c1)C1SC(=O)N(c2cccc(C)c2)C1=O` (configuration not stated), the inhibition was 3.53%.
For the compound `COc1ccc(-c2noc(CN(Cc3ccccc3)CC3CC3)n2)c(OC)c1OC`, the inhibition was -11.8%.
For `CCN(Cc1ccccc1)Cc1ccc([N+](=O)[O-])cc1` the value was 10.2%; for `COc1ccccc1N1CCN(S(=O)(=O)c2cc(C)ccc2OC)CC1`, -9.44%; for `Cc1nc(NC(=O)c2ccoc2C)sc1C`, -21.2%.
Take `O=C1/C(=C/c2cccnc2)Oc2cc(OC(=O)C3CC3)ccc21`: the inhibition was 33.5% (active).
In the case of `Cc1ccc(N(CC(=O)O)C2SC(=O)N(c3ccccc3)C2=O)cc1` (configuration not stated), the inhibition was -28.6%.
In the case of `O=C(O)C1CCCCC1C(=O)N1CCN(c2nc(-c3ccccc3Cl)c3cc(Br)ccc3n2)CC1` (configuration not stated), the inhibition was -2.46%.
As for `CNC(=O)c1ccc(Cl)c([N+](=O)[O-])c1`, the inhibition was 8.77%.
As to `Cc1cccc(C(=O)Nc2ccc(C(=O)N/N=C/c3ccc(O)cc3)cc2)c1`, the inhibition is -12.2%.
On to `COCCNC(=O)/C(C#N)=C/c1ccc(N2CCOCC2)cc1`, for which the inhibition is -20.6%.
For `CC1=C(C(=O)OCc2ccccc2)C(c2ccccc2F)CC(=O)N1` (configuration not stated), the inhibition is 0.13%.
For the compound `Clc1ccccc1Nc1nc(N2CCOCC2)c2ccccc2n1`, the inhibition is 0.09%.
For `O=C(CN(c1ccc(Cl)cc1Cl)S(=O)(=O)c1ccccc1)Nc1ccc(Cl)c(Cl)c1` the value was -0.39%; for `CCOC(=O)N1CCc2c(sc(NC(=O)CCSc3ccccc3)c2C#N)C1`, 44.1% (active).
On to `Cc1nccn1CC(O)COc1ccc(Br)cc1` (configuration not stated), for which the inhibition is 5.95%.
`COc1cccc(/C=N/NC(=O)c2cc(-c3cccs3)[nH]n2)c1O`: the inhibition is 68% (active).
Take `Cc1ccc(-n2ncc3c(NCc4ccco4)ncnc32)cc1`: the inhibition is -76.8%.
For `COCCCNc1ncnc2sccc12`, the inhibition is -4.31%.
Consider `Fc1cccc(Cn2nnc(-c3ccc4c(c3)OCO4)n2)c1`, for which the inhibition is -36.6%.
As for `CC(NC(=O)C(C)(C)C)c1ccc(Br)cc1` (configuration not stated), the inhibition is 8.71%.
Turning to `CCc1nc2nonc2c2nc3ccccc3n12`, the inhibition was -7.01%.
Consider `COc1ccc(CCNC(=O)CCS(=O)(=O)c2cccc3cccnc23)cc1OC`, for which the inhibition was 10.6%.
The same measure for `COc1ccc(Cc2nc3sc4c(c3c(=O)n2N)CCCC4)cc1OC`: 29.2%; for `CC(=O)c1ccc(N2Cc3ccccc3C2)cc1`: 38.4% (active).
The same measure for `COc1ccc(OC(C)C(=O)Nc2ccc(C(=O)OC(C)C)cc2)cc1` (configuration not stated): 11.3%; for `C/C(=N\NC(=O)c1nnn(-c2nonc2N)c1C)c1ccc(Cl)c(Cl)c1`: -6.68%.
For `O=C(NCc1ccc(F)cc1)c1nc2c(nnn2Cc2ccc3c(c2)OCO3)c(=O)[nH]1` the value was -15.6%.
Turning to `COc1ccc(CCNc2nc(Nc3ccc(-n4ccnc4)cc3)nc3c2ncn3-c2ccsc2)cc1`, the inhibition is 65.1% (active).
`COc1ccc(Nc2ncnc3ccc(Br)cc23)cc1`: the inhibition is 33.4% (active).
`Cc1c(CN2CCCC(CNC(=O)c3ccc4c(c3)OCO4)C2)[nH]c2ccccc12` (configuration not stated): the inhibition was 13.5%.
`O=C(NCCCO)/C(=C/c1ccc([N+](=O)[O-])cc1)NC(=O)c1ccco1`: the inhibition is 1.95%.
For `O=C(CN1C(=O)COc2ccc(Cl)cc21)Nc1ccccc1F`, the inhibition is 3.36%.
For the compound `Cc1ccc(NC(=O)C2CC3CCCN3C23C(=O)Nc2ccccc23)cc1` (configuration not stated), the inhibition was 11.1%.
On to `Cc1ccc2nc3[nH]c4ccccc4c3nc2c1`, for which the inhibition is 35% (active).
Regarding `COc1ccc(/C=N/NC(=O)CNc2cccc3ccccc23)cc1Cl`, the inhibition was 8.35%.
Consider `CC(=O)c1ccc(N2CCN(c3cccc[n+]3C)CC2)cc1`, for which the inhibition was -8.59%.
For the compound `Cc1cnc(CNc2cc(-c3cncc(-c4ccc(F)cc4)c3)nc(C)n2)cn1`, the inhibition is 33% (active).
`CN(CCC#N)C(=O)Cn1ncc2c1-c1ccccc1OC2`: the inhibition is 4.76%.
With `COc1ccc(CCNc2nc(N3CCCC3CO)nc3c2ncn3-c2ccsc2)cc1` (configuration not stated), the inhibition was 53.3% (active).
Turning to `CCCOC(=O)c1ccc(NC(=O)c2cc(OC)c(OC)c(OC)c2)cc1`, the inhibition is -1.39%.
For `CC(=O)Nc1ccc(Nc2nc(Cl)nc3c2ncn3-c2ccsc2)cc1` the value was 33.8% (active); for `O=C(C(Cc1ccccc1)NS(=O)(=O)c1cccs1)N1CCc2ccccc21` (configuration not stated), 7.02%; for `CC1=C(C(=O)Nc2cccc(Cl)c2)C(c2ccc([N+](=O)[O-])cc2)NC(=O)N1` (configuration not stated), -2.46%.
Consider `COc1ccc(-c2cnnn2-c2ccc(-c3csc(N)n3)cc2)cc1`, for which the inhibition is 9.88%.
For `COc1ccc(C)c(Cn2c(-c3nonc3N)nc3ccccc32)c1` the value was 53.5% (active); for `CCOc1ccccc1C(=O)NCc1ccccc1`, -14.4%; for `O=C(Nc1ccc(Oc2ccc3ccccc3c2Cl)c(Cl)c1)c1cc2cc(Cl)ccc2oc1=O`, 5.28%.
The same measure for `CN1CCN(c2ncnc3c2cnn3-c2ccc(Cl)c(Cl)c2)CC1`: 32.8% (active).
As for `COc1ccc(S(=O)(=O)Oc2ccc(C=O)cc2)cc1`, the inhibition is 12.9%.
With `O=C(NCc1ccc(Cl)cc1)N1CCN(Cc2nc(-c3ccco3)cs2)CC1`, the inhibition is 41.8% (active).
On to `CCN(CC)CCNC(=O)c1c(CSc2ccccc2)n(C)c2cc(Br)c(OC)cc12`, for which the inhibition was 6.43%.
As for `COc1ccc(S(=O)(=O)CCC(=O)Nc2ccc(C)cc2Br)cc1`, the inhibition is -9.1%.
With `CCOc1ccc(CN2CCN(Cc3ccc(OC)c(OCC)c3)CC2)cc1`, the inhibition was -0.01%.
`CCOC(=O)c1ccc(NC(=O)c2ccc(S(=O)(=O)N3CCN(C(=O)OCC)CC3)cc2)cc1`: the inhibition is -0.65%.
For the compound `O=C(NCc1ccccc1)C1CC12CCN(Cc1ccsc1)CC2` (configuration not stated), the inhibition is 50.1% (active).
Consider `Cc1cccc(NC(=O)c2ccc(F)c(S(=O)(=O)N(C)C3CCCCC3)c2)c1`, for which the inhibition is -12.6%.
For `Cc1cc(/C=C2/NC(=O)NC2=O)c(C)n1-c1ccc2ccccc2c1` the value was 7.98%.
The same measure for `CCOc1ccc(C2C(C#N)=C(N)N(c3cccc([N+](=O)[O-])c3)C3=C2C(=O)CC(C)(C)C3)cc1` (configuration not stated): -5.19%; for `CC(=O)Nc1ccc(-c2nc(-c3ccccc3)c3cc(C)ccc3n2)cc1`: 7.4%; for `COc1ccccc1-n1nnc(C(=O)N2CCCCC2)c1N`: -0.58%.
For `FC(F)(F)c1cccc(-c2ccc(/C=N/Nc3nn[nH]n3)o2)c1`, the inhibition was 4.88%.
Take `COc1ccccc1N/C=C/C(=O)c1ccc(OC)c(OC)c1`: the inhibition is -24% and -18.3%.
The same measure for `CCCOc1ccc(Cc2c(Cl)nc(SC)nc2NC)cc1`: 35.1% (active); for `O=C(Nc1cc(Cl)cc(Cl)c1)c1cccs1`: -3.5%.
